# Assay results: PubChem BioAssay AID489025 (Southern Research Specialized Biocontainment Screening …, 2010)
# The whole screen tested about 2,300 compounds, of which about 790 (34%) were called active. How the calls were made is not given here. Some of the results follow. Results with a measured potency or affinity are listed apart.
# Assay: THP-1 cell cytotoxicity, dose response, cytotoxicity control for non-replicating M. tuberculosis project (AID 489025)
# Details: THP-1 cell viability; series mostly up to 40 µM
row,Compound,outcome
1,Cc1nnc(C)n1/N=C/c1cc(Br)cc(Br)c1O,inactive
2,Cc1ccc(-c2nnc(SCC#CCOC(=O)c3ccco3)o2)cc1,inactive
3,CCOC(=O)COc1ccc2c(c1)c(C(=O)OCC)c(C)n2CC,inactive
4,O=C(Nc1ncccc1O)c1ccc(Oc2ccccc2)cc1,inactive
5,O=C(Nc1ccccc1N1CCCC1)c1cccc(F)c1,inactive
6,COc1cccc(NC(=O)c2ccc(C(=O)c3ccccc3)o2)c1,inactive
7,O=C(COc1ccc(Cl)cc1)NNC(=O)c1ccccn1,inactive
8,COC(=O)c1ccc(OCC(=O)c2cccc(OC)c2)cc1,inactive
9,O=C(N/N=C/c1ccc[nH]1)c1cccnc1,inactive
10,COc1ccc(OCC(=O)NNC(=O)c2ccccn2)cc1,inactive
11,CCc1ccc(NC(=O)C(=O)NNC(=O)COc2cccc(OC)c2)cc1,inactive
12,Brc1ccc(CSc2nnc(-c3ccco3)o2)cc1,inactive
13,COc1ccc([C@@]2(O)c3c(ccc(CC=C(C)C)c3O)NC(=O)[C@@H]2OC)cc1,inactive
14,CCCOC(=O)NC1CCS(=O)(=O)C1 (stereo not given),inactive
15,Cc1ccc(Sc2ccc(C=C3C(=O)N(C)C(=O)N(C)C3=O)o2)cc1,inactive
16,CCc1ccc(N2C(=O)CC(N3CCC(C(=O)OC)CC3)C2=O)cc1 (stereo not given),inactive
17,CCOC(=O)c1c(C)n(C)c2ccc(OC(C)C(=O)OC)cc12 (stereo not given),inactive
18,Oc1ccc(F)c2cccnc12,inactive
19,COc1cc(OC)cc(OC(=O)c2ccc3c(=O)n4c(nc3c2)CCC4)c1,inactive
20,CCOC(=O)C1(CCc2ccccc2)CCN(Cc2ccccn2)CC1,inactive

row,Compound,outcome
1,COc1cc(NC(=O)N2CCOCC2)cc(OC)c1,inactive
2,O=C(COc1c(Br)cc(Br)c2cccnc12)N1CCCCC1,inactive
3,COc1ccc(CN2CCC(C(=O)Nc3ccc(Oc4cccnc4)cc3)CC2)c(C)c1C,inactive
4,COc1ccc(/C=N/NC(=O)c2ccncc2)cc1CN1CCOCC1,inactive
5,O=C(CCN1CCOCC1)c1ccc(Cl)cc1,inactive
6,Cc1cccc(C2=N/C(=C\c3cccnc3)C(=O)O2)c1,inactive
7,O=C(CCSc1nnc(-c2ccccc2)o1)N1CCOCC1,inactive
8,Cc1cc(C)cc(OC(=O)c2cccnc2)c1,inactive
9,O=C(OCn1nnc2ccccc2c1=O)c1ccc(N2CCOCC2)c([N+](=O)[O-])c1,inactive
10,Cc1[nH]n(-c2ccccc2)c(=O)c1C=Nc1cnc2ccccc2c1,inactive
11,Cc1cc(CN(C)C)c(O)c(C2(C)CCCCC2)c1,inactive
12,Cc1cccc(NC(=O)COC(=O)c2cc3ccccc3oc2=O)c1,inactive
13,O=C1NC(=O)C(=Cc2ccc(-c3ccc(Cl)cc3)o2)C(=O)N1,inactive
14,O=C(Oc1c(-c2ccco2)oc2ccccc2c1=O)c1cccnc1,inactive
15,O=C(CCN1CCCCCC1)c1ccccc1,inactive
16,CCOc1ccc(-c2nc3ccccc3c(=O)o2)cc1,inactive
17,CCOc1ccc(OC(=O)c2ccc3c(=O)n4c(nc3c2)CCC4)cc1,inactive
18,CC(C)Oc1ccc(C(=O)CCN2CCCCC2)cc1,inactive
19,O=C(CCSc1ccccc1)N1CCCC1,inactive
20,COc1ccc2cc(C(=O)C3CCCN(Cc4ccccn4)C3)ccc2c1 (stereo not given),inactive

row,Compound,outcome
1,CC(C)COc1ccc(C(=O)CCN2CCCCC2)cc1,inactive
2,COc1ccc(C(=O)CCN2CCCCCC2)cc1,inactive
3,COc1ccc(NCC(=O)N2CCCC2)cc1Cl,inactive
4,CC1C/C(=N/NC(=O)c2cccc(F)c2)c2ccc(O)cc2C1 (stereo not given),inactive
5,CN1CCN(Cc2cc(C(C)(C)C)c(O)c(C(C)(C)C)c2)CC1,inactive
6,COc1cc(/C=C2\C(=O)N(c3ccc(S(N)(=O)=O)cc3)N=C2C)ccc1OC(=O)c1ccco1,inactive
7,CCC(C)n1nnc2c(=O)oc3ccccc3c21 (stereo not given),inactive
8,COc1ccc(OCC(=O)N/N=C2\CCc3ccccc32)cc1,inactive
9,Cc1ccc(NC(CC(=O)c2ccccc2)C(=O)O)cc1Cl (stereo not given),inactive
10,CC(NC(=O)OCc1ccccc1)c1ccccc1 (stereo not given),inactive
11,O=C(c1cccc2cccc(O)c12)N1CCCCC1,inactive
12,CCc1ccc(C(=O)NC2CCCCC2)s1,inactive
13,CC(C)(NO)/C(=N\O)c1ccccc1,inactive
14,Cc1c(Cl)cccc1NC(=O)C1COc2ccccc2O1 (stereo not given),inactive
15,O=S(=O)(CCN1CCN(c2ccccn2)CC1)c1ccc(Cl)cc1Cl,inactive
16,COc1ccc(OC)c(N2C(=O)NC(=O)/C(=C/c3ccc([N+](=O)[O-])s3)C2=O)c1,inactive
17,O=C1NC(=O)N(Cc2ccc(F)cc2)C(=O)/C1=C\c1ccc([N+](=O)[O-])s1,inactive
18,O=C1NC(=O)C(=Cc2ccc(Oc3ccc([N+](=O)[O-])cc3)cc2)C(=O)N1,inactive
19,NNC(=O)COc1cccc(Oc2ccccc2)c1,inactive
20,CC(C(=O)OCC(=O)c1ccccc1)N1C(=O)C2C3CCC(C3)C2C1=O (stereo not given),inactive
